Test results as given in PubChem BioAssay AID1159580 (chemical genetic matrix, 2015).
Several values for one entry are separate records, joined by “and”; a condition that tells them apart may be missing. Identical values can stand only once. About 2,000 (36%) of roughly 5,500 compounds were called active. About 18% were inconclusive and are not listed. No stated cut-off is given here; in the data, active means normalized growth mostly below about 0.91 (no sharp cut-off); inconclusive means no clear call, values can overlap the other calls; inactive means mostly above about 0.92. This is one part of the list.

Test: chemical genetic growth profiling, strain panel (AID 1159580);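 further: tested at 20 µM; growth read once vehicle control cultures reached saturation at 30 °C; 1 = growth at the plate median or of vehicle wells; lower values mean less growth of the strain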
Conditions: S. cerevisiae deletion strains, growth OD

Measured: normalized growth

CCCCC1C(=O)N(c2ccccc2)N(c2ccccc2)C1=O
inactive: locus YAL013W, strain DEP1, active compounds read low 0.971 and 0.998 | locus YAL021C, strain ccr4, active compounds read low 0.999 | locus YAL026C, strain drs2, active compounds read low 0.982 | locus YAL030W, strain snc1, active compounds read low 0.987 | locus YAL040C, strain CLN3, active compounds read low 0.963 | locus YBL061C, strain skt5, active compounds read low 0.997 | locus YBR009C, strain hhf1, active compounds read low 1.01 | locus YBR021W, strain FUR4, active compounds read low 1.01 | locus YBR023C, strain chs3, active compounds read low 0.998 | locus YBR171W, strain sec66, active compounds read low 0.977 | locus YBR229C, strain ROT2, active compounds read low 0.983 | locus YBR231C, strain swc5, active compounds read low 1 | locus YBR279W, strain paf1, active compounds read low 1.02 | locus YCL011C, strain gbp2, active compounds read low 1 | locus YCL016C, strain dcc1, active compounds read low 1 | locus YCL029C, strain bik1, active compounds read low 1.01 | locus YCL061C, strain MRC1 (second series), active compounds read low 0.998 | locus YCL061C, strain MRC1, active compounds read low 0.983 | locus YCL069W, strain vba3, active compounds read low 0.999 | locus YCR088W, strain abp1, active compounds read low 0.985 | locus YDL005C, strain med2, active compounds read low 1 | locus YDL035C, strain GPR1, active compounds read low 0.989 | locus YDL040C, strain nat1, active compounds read low 0.99 | locus YDL074C, strain BRE1, active compounds read low 1.02 | locus YDL101C, strain DUN1, active compounds read low 1.01 | locus YDL134C, strain PPH21, active compounds read low 0.986 | locus YDL185W, strain tfp1, active compounds read low 0.994 | locus YDL192W, strain arf1, active compounds read low 0.988 | locus YDR001C, strain nth1, active compounds read low 0.984 | locus YDR069C, strain doa4, active compounds read low 0.982 | locus YDR101C, strain arx1, active compounds read low 1.01 | locus YDR137W, strain rgp1, active compounds read low 0.915 | locus YDR150W, strain NUM1, active compounds read low 0.99 and 0.997 | locus YDR159W, strain sac3, active compounds read low 0.972 | locus YDR162C, strain NBP2, active compounds read low 0.976 | locus YDR195W, strain ref2 0.992 | locus YDR297W, strain sur2, active compounds read low 0.989 | locus YDR318W, strain mcm21, active compounds read low 1.01 | locus YDR334W, strain swr1, active compounds read low 0.994 | locus YDR335W, strain msn5, active compounds read low 0.997 | locus YDR363W, strain ESC2, active compounds read low 1.03 | locus YDR388W, active compounds read low 1 | locus YDR392W, strain spt3, active compounds read low 0.969 | locus YDR502C, strain sam2, active compounds read low 0.986 | locus YEL003W, strain gim4, active compounds read low 1 | locus YEL037C, strain rad23, active compounds read low 0.991 | locus YEL061C, strain CIN8 (second series), active compounds read low 0.983 | locus YEL061C, strain CIN8, active compounds read low 0.981 | locus YER002W, strain NOP16, active compounds read low 0.974 | locus YER015W, strain faa2, active compounds read low 0.998 | locus YER016W, strain bim1, active compounds read low 0.99 | locus YER110C, active compounds read low 0.993 | locus YER111C, strain swi4, active compounds read low 0.979 | locus YER155C, strain BEM2 (second series), active compounds read low 1.03 | locus YER155C, strain BEM2, active compounds read low 1.01 | locus YER167W, strain BCK2, active compounds read low 0.987 | locus YFR010W, strain ubp6, active compounds read low 0.991 | locus YGL078C, strain dbp3, active compounds read low 1.01 | locus YGL086W, strain mad1, active compounds read low 0.963 | locus YGL167C, strain pmr1, active compounds read low 0.977 | locus YGL173C, strain kem1, active compounds read low 0.983 | locus YGL227W, strain vid30, active compounds read low 1 | locus YGL240W, strain doc1, active compounds read low 1.01 | locus YGL248W, strain PDE1, active compounds read low 0.991 | locus YGL253W, strain hxk2, active compounds read low 0.994 | locus YGR078C, strain PAC10, active compounds read low 1.02 and 0.981 | locus YGR135W, strain pre9, active compounds read low 0.994 | locus YGR229C, strain SMI1, active compounds read low 0.983 and 1 | locus YGR252W, strain gcn5, active compounds read low 0.922 | locus YHR013C, strain ard1, active compounds read low 0.992 | locus YHR027C, strain rpn1, active compounds read low 0.99 | locus YHR030C, strain SLT2, active compounds read low 0.992 and 0.937 | locus YHR079C, strain IRE1 (second series), active compounds read low 1 | locus YHR079C, strain IRE1, active compounds read low 0.917 | locus YHR094C, strain hxt1, active compounds read low 0.991 | locus YHR129C, strain ARP1, active compounds read low 0.994 | locus YHR142W, strain chs7, active compounds read low 1.03 | locus YHR200W, strain rpn10, active compounds read low 1 | locus YIL066C, strain RNR3, active compounds read low 0.991 | locus YIL073C, strain SPO22, active compounds read low 1.01 | locus YIL125W, strain kgd1, active compounds read low 0.98 | locus YIR030C, strain dcg1, active compounds read low 0.993 | locus YJL092W, strain hpr5, active compounds read low 0.985 | locus YJL095W, strain BCK1 (second series), active compounds read low 0.996 | locus YJL095W, strain BCK1, active compounds read low 1.03 and 0.938 | locus YJL115W, strain asf1, active compounds read low 0.99 | locus YJL129C, strain trk1, active compounds read low 0.999 | locus YJL134W, strain LCB3, active compounds read low 0.977 | locus YJL154C, strain vps35, active compounds read low 0.991 | locus YJL164C, strain tpk1, active compounds read low 1.01 | locus YJL166W, strain qcr8, active compounds read low 1.01 | locus YJL168C, strain set2, active compounds read low 0.988 | locus YJL187C, strain SWE1 (second series), active compounds read low 1.01 | locus YJL187C, strain SWE1, active compounds read low 0.988 | locus YJR043C, strain POL32, active compounds read low 1.04 | locus YJR066W, strain TOR1, active compounds read low 0.915
